Only some compounds are listed: those with a hit (about 6% of all), similar ones and a draw of the others.
D1 PAM: Potentiators of Human D1 Dopamine Receptor: qHTS; D(1A) dopamine receptor (Homo sapiens), P21728; HEK293 TREx D1 cells, calcium flux, dopamine EC20 potentiation; potentiation, % at 10 µM; actives 0.036% (n = 360,000); AID 504651, 2011; in the data active = potentiation above about 30%
Target sequence (P21728 whole entry, looked up): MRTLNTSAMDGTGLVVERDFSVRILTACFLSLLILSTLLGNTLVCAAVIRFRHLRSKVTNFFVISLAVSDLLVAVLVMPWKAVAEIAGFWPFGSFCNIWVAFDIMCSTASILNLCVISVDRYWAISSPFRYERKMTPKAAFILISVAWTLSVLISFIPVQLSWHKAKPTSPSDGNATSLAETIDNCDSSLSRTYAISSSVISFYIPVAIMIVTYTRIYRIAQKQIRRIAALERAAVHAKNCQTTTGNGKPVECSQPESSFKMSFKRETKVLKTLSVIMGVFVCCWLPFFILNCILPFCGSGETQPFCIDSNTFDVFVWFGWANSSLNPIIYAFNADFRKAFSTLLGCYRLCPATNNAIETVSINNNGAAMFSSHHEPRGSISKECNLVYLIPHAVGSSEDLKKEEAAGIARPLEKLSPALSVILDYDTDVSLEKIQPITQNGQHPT
D3 antag: qHTS of D3 Dopamine Receptor Antagonist: qHTS; max response, negative = inhibition, %; actives 2.5% (n = 360,000); D(3) dopamine receptor (Homo sapiens), P35462; D3R cells, DiscoveRx beta-arrestin luminescence, antagonist mode; stronger effect = lower value; in the data active = max response below about -50%; inconclusive = no clear call, values can overlap the other calls
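Cells expressing the human receptor were seeded at 1500 cells/well, incubated overnight at 37 degrees C in 5% CO2, then exposed to library compounds with dopamine controls for 90 minutes at 37 degrees C before luminescent detection.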
D1 antag: Antagonist of Human D 1 Dopamine Receptor: qHTS. HEK293 TREx D1 cells, calcium flux, dopamine EC80; stronger effect = lower value. D(1A) dopamine receptor (Homo sapiens), P21728. actives 3.2% (n = 360,000). activity change, negative = inhibition, % at 10 µM; in the data active = activity change below about -30%
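Using tetracycline-induced force-coupled D1 Hek293 cells and a calcium dye, signals were followed for 180 s after compound, then for 180 s after EC80 dopamine, to detect inhibitors.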
DRD3 agonist: qHTS of D3 Dopamine Receptor Agonist: qHTS; D(3) dopamine receptor (Homo sapiens), P35462; D3R DiscoveRx beta-arrestin cells, luminescence, 90 min; max activation, %; actives 0.58% (n = 410,000); AID 652048, 2013; in the data active = max activation above about 30%
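Agonist mode: compounds and dopamine controls were applied to plated cells for 90 min at 37 degrees C after an overnight attachment at 1500 cells/well. Luminescent read-out followed 30 - 60 minutes at room temperature with DiscoveRx detection reagent.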
D1 agonist: Allosteric Agonists of the Human D1 Dopamine Receptor: qHTS; HEK293 T-REx D1 cells, calcium flux, agonist mode; D(1A) dopamine receptor (Homo sapiens), P21728; actives 1% (n = 360,000); activation, % at 2 µM; AID 504660, 2011; in the data active = activation above about 30%
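Inducible HEK293 T-REx D1 cells, force-coupled to calcium signalling, were plated at 4000 cells/well with tetracycline and held overnight at 30 C. After no-wash calcium dye loading, compound-evoked calcium rise over 180 s flagged agonists.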
A number is an active result; 0 = inactive; ? = inconclusive; - = not tested or not shown.

SMILES	D1 PAM	D3 antag	D1 antag	DRD3 agonist	D1 agonist
N#C/C(=C\c1cc(Br)c(O)c(Br)c1)c1nc2ccccc2c(=O)[nH]1	0	-	0	0	171
COc1ccc2oc(C(=O)N3CCN(C(=O)c4ccco4)CC3)c(C)c2c1	0	0	-35.6	0	0
CC1=C(C(=O)OC2CCCCC2)C(c2ccc(C)o2)C2=C(CCCC2=O)N1 (configuration not stated)	0	-50	0	0	0
CCOC(=O)c1c(C)[nH]c(CCC(=O)NCc2cc(Br)ccc2OC)c1C	0	-	0	0	0
O=C(COCCOCCOCC(=O)Nc1c(I)cc(I)c(C(=O)O)c1I)Nc1c(I)cc(I)c(C(=O)O)c1I	-	-	-	0	-
COc1ccc(Cl)cc1NC(=O)c1ccccc1C	0	0	-44	0	0
O=C(Nc1nnc2n1CCS2)c1cc(C(F)(F)F)cc(C(F)(F)F)c1	0	-	0	0	0
CCCSc1ncc(Cl)c(C(=O)N(Cc2ccccc2)c2ccc(OC)cc2)n1	0	-	-36	0	0
CN(Cc1nccs1)C(=O)c1ccc(OC2CCN(CCc3ccccc3)CC2)cc1	0	?	-54	0	0
O=C(CN1C(=O)C2C3C=CC(C3)C2C1=O)Nc1ccc(C(=O)O)cc1 (configuration not stated)	0	0	-30.0	0	0
Cc1cc(C)c(C)c(S(=O)(=O)N2CCN(S(=O)(=O)c3ccc4c(c3)OCCO4)CC2)c1C	0	-	-48.5	-	0
CCOC(=O)c1cn[nH]c1N	0	0	0	0	0
COc1ccccc1N1CCN(CC(=O)Nc2ccc3c(c2)OCCO3)CC1	0	0	0	0	0
COc1ccc(CNc2nc(-c3ccco3)nn2S(=O)(=O)c2ccc3ccccc3c2)cc1OC	0	-	0	0	0
CCCOc1ccc(C(=O)NNC(=S)NC(=O)CC)cc1	0	?	-71	0	0
Cc1ccc(-c2nc3scc(CCNS(=O)(=O)c4c(C)noc4C)n3n2)cc1	0	-	-	0	32
CC(=O)OC/C=C(C)/C=C/C=C(C)/C=C/C1=C(C)CCCC1(C)C	-	-	-	0	-
CC(C)(C)NCC(O)COc1ccc(NC(=O)NC2CCCCC2)cc1 (configuration not stated)	-	-	-	0	-
Clc1ccc(SCCCCN2CCNCC2)cc1	0	0	-44.6	0	119.8
CCOc1ccc(NC(=O)CCN2CCN(c3ccccc3OC)CC2)cc1	0	-91	0	0	0
Cc1ccccc1CS(=O)(=O)c1nnc([C@H](Cc2ccccc2)NC(=O)OC(C)(C)C)o1	0	-53.2	-37.6	0	0
CC(Oc1cc2oc(=O)c3c(c2cc1Cl)CCC3)C(=O)NC1CC(C)(C)NC(C)(C)C1 (configuration not stated)	0	0	0	0	0
CCOC(=O)C1=C(O)C(=O)N(c2ccc(S(N)(=O)=O)cc2)C1c1ccc(Cl)cc1 (configuration not stated)	0	0	-38	0	0
O=C(Nc1nc(-c2ccc(S(=O)(=O)N3CCOCC3)cc2)cs1)c1ccccc1	0	0	0	0	0
COc1ccc(OC)c(NC(=O)C(=O)N/N=C/c2ccccc2[N+](=O)[O-])c1	0	0	-34.5	0	0
SMILES	D1 PAM	D3 antag	D1 antag	DRD3 agonist	D1 agonist
Nc1nc(Cl)nc2c1ncn2C1CC(O)C(CO)O1 (configuration not stated)	0	0	0	0	0
Fc1ccccc1N1CCN(c2nnc(C(F)(F)F)c3nnn(Cc4ccccc4)c23)CC1	0	-	0	0	0
CCC(=O)c1ccc(OCC(O)CN2CCCCC2)cc1 (configuration not stated)	0	?	0	0	0
COc1ccc(CCNC(=O)CCc2c(C)nc3cc(-c4ccccc4)nn3c2C)cc1OC	0	-	0	0	0
Cc1c(Cl)cccc1NC(=S)NNc1ncc(C(F)(F)F)cc1Cl	0	-75	0	0	0
Cc1ccc(-c2cc(-c3n[nH]c(=S)n3C)c3ccccc3n2)cc1	0	0	-37	0	0
CCOc1ccc(/C=C/C2=Cc3c(sc(NC(=O)CSc4n[nH]c(N)n4)c3C#N)C(C)(C)C2)cc1	31.4	0	0	0	60.0
Cc1cc(-c2ccc(N=Nc3ccc4c(S(=O)(=O)O)cc(S(=O)(=O)O)c(N)c4c3O)c(C)c2)ccc1N=Nc1ccc2c(S(=O)(=O)O)cc(S(=O)(=O)O)c(N)c2c1O	-	-	-	0	-
CCOc1ccc(NC(=O)/C(C#N)=C/c2ccc(N3CCCC3)c(C)c2)cc1	0	0	0	0	376.8
CSCCNC(=O)c1ccc(OC2CCN(CCc3ccccc3)CC2)cc1	0	-79	0	0	0
COc1cc(C)c(C(=O)Oc2cc(C)c(C(=O)O)c(O)c2C)c(OC)c1C	0	0	-66	0	0
O=[S+]([O-])(c1ccc2c(c1)OCCO2)N1CCN([S+](=O)([O-])c2ccc(F)cc2Cl)CC1	0	-	0	-	0
CC1=NN(c2ccccc2)C(=O)/C1=C/N(C)C	0	0	0	0	0
c1ccc(CNc2c3c(nc4ncnn24)CCC3)cc1	0	0	-52.6	0	0
COc1ccccc1N1CCN(CCC(=O)Nc2cccc(Cl)c2)CC1	0	-124	0	0	0
Cc1ccc2c(c1)sc1nc(=O)n(-c3ccc(Cl)cc3)c(=O)n12	0	?	0	0	0
Cc1cc(C)nc(SCc2csc(-c3ccccc3)n2)n1	0	?	0	0	0
COc1cccc(/C=C/c2nc(C#N)c(NC3CCCCC3)o2)c1	0	-	0	0	0
CCn1c(-c2cc(-c3ccc(C)c(C)c3)nc3ccccc23)n[nH]c1=S	0	-	0	-	0
Cc1cccc(NC(=O)CSc2nnc(CNC(=O)c3c(F)cccc3Cl)o2)c1C	0	-	0	0	0
O=C(N/N=C/c1cccc([N+](=O)[O-])c1O)C(O)(c1ccccc1)c1ccccc1	0	-71.3	0	0	0
COc1ccc2c(c1)CC(NC(=O)Nc1c(C)cc(C)cc1C)CO2 (configuration not stated)	0	-	0	0	0
Cc1oc2ncn(CC(C)C)c(=O)c2c1C(=O)NCCCN(Cc1ccccc1)C(C)C	0	-	0	0	0
CS(=O)(=O)Nc1ccc(C2=NN(C(=O)c3ccccc3)C(c3cccs3)C2)cc1 (configuration not stated)	0	0	-34	0	0
O=C(CN1C(=O)NC2(CCCCCC2)C1=O)c1ccc(F)cc1	0	0	-49.4	0	0
COc1ccc(-c2csc(N(CCCN(C)C)C(=O)c3cccs3)n2)cc1	0	-58.3	0	0	0

From PubChem BioAssay
